PubChem BioAssay (NCI)
The panel holds about 83,000 compounds, 20% with a hit somewhere; the sample as a whole holds those more often.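 Percent growth is the endpoint: 0 to 100 indicates growth inhibition (40 means 60% inhibition), 0 means no net growth, and negative values indicate cell death.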 A number with no mark means an inactive call. Active and inactive are the calls of the source. Rule for the calls: active = growth percent below 10; inactive = the rest.

Tested on: HL-60(TB) leukemia
Experiment: NCI-60 one-dose screen, 48 h (100 = growth as untreated, 0 = no growth, -100 = all killed)
Details: 10 µM unless noted

Row | Structure (SMILES) | growth
1 | CCOC(=O)c1c(NC(=S)Nc2ccc([N+](=O)[O-])cc2)sc2c1CCCCC2 | 70.5%
2 | C[C@H]1[C@H](C)CC[C@]2(C(=O)O)CC[C@]3(C)C(=CC[C@@H]4[C@@]5(C)C[C@@H](Cc6cn([C@@H]7O[C@H](CO)[C@@H](O)[C@H](O)[C@H]7O)nn6)[C@H](O)C(C)(C)[C@@H]5CC[C@]43C)[C@H]12 | 91%
3 | O=[N+]([O-])c1cc(F)c2cccnc2c1O | 72.9%
4 | CCN(CC)CCCCNc1c2ccccc2[n+](C)c2c1[nH]c1ccccc12 | 22.7%
5 | Cc1scc2c1N(C(=O)CN1CCN(C)CC1)c1ccccc1NC2=O | 121%
6 | COc1ccc(-c2ccc(NC(=O)Nc3ccc(Cl)c(C(F)(F)F)c3)c(C)n2)cc1 | 32.3%
7 | COc1cccc(Nc2ncnn3ccc(CN4CC[C@@H](N)[C@H](O)C4)c23)c1 | 73.8%
8 | Cc1cn(-c2cc(NC(=O)c3ccc(C)c(Nc4nccc(-c5cccnc5)n4)c3)cc(C(F)(F)F)c2)cn1 | 53.3%
9 | CNCCCn1c2c(c3ccc(Cl)cc3c1=O)C(=O)c1cc(OC)cnc1-2 | -26.3% (active)
10 | C[C@@H]1CC2C3CCC4=CC(=O)C=C[C@]4(C)[C@@]3(Cl)[C@@H](O)C[C@]2(C)[C@@]1(OC(=O)c1ccco1)C(=O)CCl (stereo partly drawn) | 78.2%
11 | COc1ccc(COc2cc3oc(=O)c4cc(C(C)O)ccc4c3cc2OC)cc1 (stereo not drawn) | 73.1%
12 | C=C1C(=O)O[C@H]2[C@H]1CCC(/C=N/c1ncc(Br)cc1N)=C\CC[C@@]1(C)O[C@@H]21 | -21.4% (active)
13 | CCNNC(=O)[C@@H]1[C@H](c2cc(OC)c(OC)c(OC)c2)c2cc3c(cc2[C@H](O)[C@H]1CO)OCO3 | -24.1% (active)
